Results filed as inconclusive are left out. Calls of active or inactive are those of the source. Unless noted, the call rests on the fitted dose curve; in most records, active means well fitted inhibition curve with a large enough effect; inconclusive means small, poorly fitted or top-dose-only effect; inactive means flat fitted curve, though single readings scatter.

A short description of experiment [1]: AP1 Signaling Pathway (AID 357; active means well fitted curve in either direction with a large enough effect, not every such curve was filed as active;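 further: ME-180 reporter cells stimulated with EGF at its EC50 level; on the % scale 0 is the no-effect control and ±100 the full control effect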). In short, it runs like this:
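Cells are seeded overnight, exposed to compound titrations and an EC50 level of EGF for 5 hours at 37 °C, then loaded with CCF4 dye for 2.5 hours. Beta-lactamase activity under the AP-1 element is read as a blue/green ratio.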

Experiment [2] in a line: NFAT Signaling Pathway (AID 444; active means well fitted curve in either direction with a large enough effect, not every such curve was filed as active;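 further: carbachol stimulus at about its EC50 of 1 µM final; on the % scale 0 is the no-effect control and ±100 the full control effect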). Conditions: Jurkat NFAT-bla M1, carbachol, beta-lactamase ratio, 5 h; at 17.2 µM (top of the series) unless noted. Put shortly:
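Jurkat cells carrying an NFAT-driven β-lactamase reporter and co-transfected muscarinic M1 receptor were treated with compound plus carbachol (1 uM final, an EC50 level) for 5 h at 37 °C. CCF4 loading followed for 1 h at RT; 460/530 nm ratio gave %activity.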

Experiment [3] in a line: Stat Signaling Pathway (AID 446; active means well fitted curve in either direction with a large enough effect, not every such curve was filed as active;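 further: ME-180 cervical cancer cells given 40 pM IL-6 alongside compound; SIE-controlled beta-lactamase reporter measured as 460/530 nm FRET emission ratio; on the % scale 0 is the no-effect control and ±100 the full control effect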). In short, it runs like this: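 Emission at 460 and 530 nm (excitation 405 nm) reports SIE-controlled beta-lactamase in ME-180 cells. Cells received compound with 40 pM IL-6 for 5 hrs at 37 C; data scaled between 300 pM IL-6 and 125 nM JAK-inhibitor controls.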
The target of experiment [4] is Mitogen-activated protein kinase 10 (Mus musculus) (UniProt Q61831). Kind of experiment: JNK3 AlphaScreen Assay (AID 530; active means well fitted curve in either direction with a large enough effect, not every such curve was filed as active;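 further: kinase came from lysate of stimulated human HepG2 cells; signal reports phosphorylation of biotinylated GST-cJun 1-79 at Ser73 with 10 µM ATP; on the % scale 0 is the no-effect control and ±100 the full control effect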). Put shortly:
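Phosphorylation of biotinylated GST-cJun(1-79) at Ser73 is measured by AlphaScreen proximity luminescence. Enzyme is JNK3 in HepG2 lysates activated with interleukin-1beta and tumor necrosis factor alpha; ATP is 10 uM final.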
Background: Alpha assays give light when donor and acceptor beads are brought close together.

The target in experiment [5] is 3',5'-cyclic-AMP phosphodiesterase 4B (Homo sapiens) (UniProt Q07343). Kind of experiment: qHTS Assay for Inhibitors of PDE-IV (AID 607; active means well fitted activation curve with a large enough effect in the main read-out, with a control signal flat, not every such curve was filed as active; further: % of control where 0% means no effect). In short, it runs like this:
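The readout is membrane depolarisation from a cAMP-sensing CNG channel, detected with a potential dye at ex 535/em 590. Cells were HEK293-derived (endogenous PDE-IV) at 1000 cells/well, titrated up to 22.9 uM final.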
For orientation: Quantitative high-throughput screening tests each substance at several concentrations.

A short description of experiment [6]: qHTS Assay for Lipid Storage Modulators (AID 1519; calls by dose curve). The conditions noted are these: Drosophila S3 cells, BODIPY lipid droplet/cell ratio, laser cytometry, cells loaded with oleic acid; for activity change, negative = inhibition: at 25.7 µM (top of the series). Put shortly: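 Cells seeded at 5,000 per well were treated with compounds over a concentration series and loaded with oleic acid (400 uM, as added). Lipid droplet fluorescence (488 nm excitation, 500-530 nm channel) was read by laser-scanning cytometry and normalized to 20 uM Triacsin C.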

The target in experiment [7] is Ubiquitin carboxyl-terminal hydrolase 1 (Homo sapiens) (UniProt O94782). As to the kind of experiment: Inhibitors of USP1/UAF1: Pilot qHTS (AID 504865).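 Further: rhodamine fluorescence freed from ubiquitin-rhodamine substrate followed over time; top concentration of the series differs between compounds; on the % scale 0 is the no-effect control and ±100 the full control effect; nearly all actives have a fitted effect of over 35% in size.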 Put shortly:
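USP1/UAF1 complex at 1 nM preincubated 15 min at room temperature with compound, then Ub-Rho substrate added at 150 nM final. Fluorescence (480/540 nm) read kinetically in 50 mM HEPES pH 7.8, 0.5 mM EDTA, 1 mM TCEP, 0.1 mg/ml BSA, 0.01% Tween-20.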

Experiment [8] in a line: qHTS profiling for inhibitors of Plasmodium falciparum proliferation (AID 504749).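 Further: 0% = DMSO vehicle and full inhibition = artemisinin control; nearly all actives have a fitted effect of over 60% in size.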 The conditions noted are these: P. falciparum in erythrocytes, SYBR Green DNA, 72 h. Put shortly: (§1)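 Quantitative HTS: compounds pinned into medium, infected erythrocytes added (0.3% parasitemia, 2.5% hematocrit), 72 h culture at 37 C under 5% CO2. Saponin/Triton lysis with SYBR Green I, overnight RT, then fluorescence read.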

For experiment [9], the system named is C2A. Described as above. The conditions noted are these: P. falciparum in erythrocytes, SYBR Green DNA, 72 h; series mostly up to 12.8 µM. In short, it runs like this:
as §1

Experiment [10] concerns CP191. Described as above. Conditions: P. falciparum in erythrocytes, SYBR Green DNA, 72 h; series mostly up to 12.8 µM. Put shortly: as §1
Experiment [11] concerns CP217. The description is as above. Conditions: P. falciparum in erythrocytes, SYBR Green DNA, 72 h; series mostly up to 12.8 µM. Put shortly: as §1
For experiment [12], the system named is CP238. The description is as above. Conditions: P. falciparum in erythrocytes, SYBR Green DNA, 72 h; series mostly up to 12.8 µM. Put shortly:
as §1

The subject of experiment [13] is CP250. Described as above. Conditions: P. falciparum in erythrocytes, SYBR Green DNA, 72 h; series mostly up to 12.8 µM. In short, it runs like this:
as §1

Experiment [14] concerns CP256. The experiment is described as above. The conditions noted are these: P. falciparum in erythrocytes, SYBR Green DNA, 72 h; series mostly up to 12.8 µM. Put shortly: as §1
The subject of experiment [15] is FAB9. The experiment is described as above. The conditions noted are these: P. falciparum in erythrocytes, SYBR Green DNA, 72 h; series mostly up to 12.8 µM. In short, it runs like this:
as §1

For experiment [16], the system named is JCK. The description is as above. Conditions: P. falciparum in erythrocytes, SYBR Green DNA, 72 h; series mostly up to 12.8 µM. Put shortly: as §1
Experiment [17] has as its system PC49. Described as above. Conditions: P. falciparum in erythrocytes, SYBR Green DNA, 72 h; series mostly up to 12.8 µM. In short, it runs like this:
as §1

Experiment [18] concerns SC27B. The description is as above. The conditions noted are these: P. falciparum in erythrocytes, SYBR Green DNA, 72 h; series mostly up to 12.8 µM. In short, it runs like this: as §1
Experiment [19] concerns the target Glucocorticoid receptor (Homo sapiens) (UniProt P04150). As to the kind of experiment: GR-EFC Redistribution (AID 451; calls by dose curve; further: potency means the concentration at half of the fitted maximal effect). The conditions noted are these: CHO-K1 GR-EFC translocation, beta-gal luminescence, 2 h. Put shortly: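 CHO-K1 cells stably expressing nuclear-localized β-gal enzyme acceptor and GR fused C-terminally to the enzyme donor fragment; ligand-driven nuclear translocation restores β-gal by complementation. Compounds titrated up to 46 uM final, 2 h at 37 °C; luminescence read.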

Where [20] appears, read: measured here: cell count channel max response.
The mark [21] stands for this setting: measured here: lipid channel max response.
[22] abbreviates: at 12.8 µM (top of the series), parasite line A.
The mark [23] stands for this setting: at 12.8 µM (top of the series), parasite line B.

Chain of Ubiquitin carboxyl-terminal hydrolase 1 (Homo sapiens) (O94782 whole entry, looked up): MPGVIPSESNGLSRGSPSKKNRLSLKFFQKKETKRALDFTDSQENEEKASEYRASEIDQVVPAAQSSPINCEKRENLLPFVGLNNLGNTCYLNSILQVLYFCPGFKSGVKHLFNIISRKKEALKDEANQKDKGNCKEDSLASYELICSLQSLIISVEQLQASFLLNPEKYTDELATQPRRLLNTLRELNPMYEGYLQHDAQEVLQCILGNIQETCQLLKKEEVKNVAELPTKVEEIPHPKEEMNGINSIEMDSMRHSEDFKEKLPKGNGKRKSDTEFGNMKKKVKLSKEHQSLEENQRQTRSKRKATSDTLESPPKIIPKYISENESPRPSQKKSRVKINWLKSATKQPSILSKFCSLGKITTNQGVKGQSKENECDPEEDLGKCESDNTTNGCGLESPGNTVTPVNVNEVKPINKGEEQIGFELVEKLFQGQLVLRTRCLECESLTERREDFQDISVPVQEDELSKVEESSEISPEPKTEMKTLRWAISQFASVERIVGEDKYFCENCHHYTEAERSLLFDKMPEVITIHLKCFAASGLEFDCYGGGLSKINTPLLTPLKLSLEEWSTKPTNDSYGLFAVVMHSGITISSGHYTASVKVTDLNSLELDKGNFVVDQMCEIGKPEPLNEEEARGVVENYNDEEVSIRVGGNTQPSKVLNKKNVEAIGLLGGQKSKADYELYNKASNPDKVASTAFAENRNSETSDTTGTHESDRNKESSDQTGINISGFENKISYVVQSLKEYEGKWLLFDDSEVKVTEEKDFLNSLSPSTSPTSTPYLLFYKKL
Chain of 3',5'-cyclic-AMP phosphodiesterase 4B (Homo sapiens) (Q07343 whole entry, looked up): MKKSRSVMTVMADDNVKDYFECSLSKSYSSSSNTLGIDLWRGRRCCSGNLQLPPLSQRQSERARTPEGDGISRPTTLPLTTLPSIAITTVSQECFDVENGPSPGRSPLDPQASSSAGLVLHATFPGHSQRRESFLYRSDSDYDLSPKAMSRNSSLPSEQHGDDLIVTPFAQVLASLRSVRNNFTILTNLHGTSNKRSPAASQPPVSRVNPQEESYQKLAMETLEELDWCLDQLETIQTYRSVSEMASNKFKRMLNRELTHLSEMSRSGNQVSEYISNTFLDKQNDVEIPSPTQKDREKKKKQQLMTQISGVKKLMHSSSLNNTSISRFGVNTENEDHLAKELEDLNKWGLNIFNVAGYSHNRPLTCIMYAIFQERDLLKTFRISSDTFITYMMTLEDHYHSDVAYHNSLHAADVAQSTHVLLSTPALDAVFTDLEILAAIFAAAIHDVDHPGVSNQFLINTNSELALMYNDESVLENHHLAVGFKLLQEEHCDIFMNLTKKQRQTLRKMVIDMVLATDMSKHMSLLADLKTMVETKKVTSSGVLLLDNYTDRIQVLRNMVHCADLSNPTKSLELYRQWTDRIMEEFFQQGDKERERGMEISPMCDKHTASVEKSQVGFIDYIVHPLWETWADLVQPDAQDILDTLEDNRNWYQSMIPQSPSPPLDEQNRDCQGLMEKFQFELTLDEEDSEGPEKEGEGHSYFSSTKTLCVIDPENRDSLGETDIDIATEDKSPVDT
Chain of Glucocorticoid receptor (Homo sapiens) (P04150 whole entry, looked up, the tested form may be a part): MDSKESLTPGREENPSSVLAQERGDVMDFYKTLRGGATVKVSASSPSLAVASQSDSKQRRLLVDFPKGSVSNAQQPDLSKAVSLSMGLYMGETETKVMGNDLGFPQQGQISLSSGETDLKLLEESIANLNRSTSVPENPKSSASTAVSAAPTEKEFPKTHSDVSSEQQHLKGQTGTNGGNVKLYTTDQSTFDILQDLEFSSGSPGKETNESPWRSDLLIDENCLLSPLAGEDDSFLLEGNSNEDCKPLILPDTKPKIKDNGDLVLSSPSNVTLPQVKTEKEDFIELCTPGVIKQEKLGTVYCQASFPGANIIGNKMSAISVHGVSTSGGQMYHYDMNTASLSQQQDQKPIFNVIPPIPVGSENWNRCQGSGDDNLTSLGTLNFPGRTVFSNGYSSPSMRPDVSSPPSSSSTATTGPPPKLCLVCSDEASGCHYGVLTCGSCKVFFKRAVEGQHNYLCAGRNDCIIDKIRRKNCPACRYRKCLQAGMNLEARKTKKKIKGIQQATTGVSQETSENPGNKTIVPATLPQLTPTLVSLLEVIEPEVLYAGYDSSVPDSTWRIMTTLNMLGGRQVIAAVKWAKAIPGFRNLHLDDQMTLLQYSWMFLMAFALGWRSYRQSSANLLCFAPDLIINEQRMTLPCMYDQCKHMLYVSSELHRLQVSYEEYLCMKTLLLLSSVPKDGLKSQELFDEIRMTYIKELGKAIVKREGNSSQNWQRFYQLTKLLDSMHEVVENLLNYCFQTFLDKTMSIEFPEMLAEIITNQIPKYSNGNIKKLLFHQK

For the compound `CC(=O)O[C@H]1C[C@@]2(C)[C@H](C[C@@H](O)[C@H]3[C@@]4(C)CC[C@@H](O)[C@@H](C)[C@H]4CC[C@@]32C)C1=C(CCC=C(C)C)C(=O)O`, the compound was called inactive in experiment [1], in [3] and in [5]. Further, the activity change, negative = inhibition in experiment [2] is -11.2% (inactive); in experiment [6], -3.43% (inactive). The Potency result in experiment [4], in [7], in experiment [9], in [10], in experiment [11] and in experiment [12] was “inactive” each time. In addition, the Potency entry in [13], in experiment [14], in experiment [15], in experiment [16], in experiment [17] and in experiment [18] was “inactive” throughout. Moreover, the max response is -3.61% in [6] (setting [20]) and -6.42% in [6] (setting [21]). Besides, the activity, negative = inhibition in experiment [8] (at 28.7 µM (top of the series), parasite line A) was 7.93% (inactive); in experiment [8] (at 28.7 µM (top of the series), parasite line B) it was 2.16% (inactive).

As to `NC(=O)c1ncn([C@H]2O[C@@H](CO)[C@@H](O)[C@@H]2O)n1`, the result in [1], in experiment [3] and in experiment [5] was inactive. Moreover, the activity change, negative = inhibition in [2] was -18.7% (inactive); in [6], 1.03% (inactive). Moreover, the Potency in [19] was > 20.6 µM (inactive). The Potency result in [4] and in experiment [7] was “inactive” throughout. The max response in experiment [6] (setting [20]) was -8.81%; in [6] (setting [21]), -7.48%.

As for `C=C1CC23C[C@H]4[C@@H]5[C@@]6(C)C[C@H](OC(=O)c7ccccc7)[C@@H](OC(C)=O)[C@]57[C@@H]2[C@@H](OC(C)=O)[C@H]1[C@@H](O)[C@H]3[C@H]7N4C6`, the compound was called inactive in experiment [1], in [3] and in experiment [5]. The activity change, negative = inhibition in experiment [2] was -10.3% (inactive); in experiment [6], -1.43% (inactive). Moreover, in experiment [19], the Potency is > 20.6 µM (inactive). In experiment [4], the Potency entry was “inactive”. The max response in experiment [6] (setting [20]) is -3.09%; in experiment [6] (setting [21]), -1.64%.

Consider `C[C@H](O)Cn1cnc2c1c(=O)n(C)c(=O)n2C`, for which the call in [1], in [3] and in [5] was inactive. Further, the figures for the activity change, negative = inhibition in experiment [2] and in experiment [6] were 18.8% (inactive) and 0.562% (inactive), respectively. Moreover, the Potency entry in experiment [4], in experiment [7], in [9], in experiment [10], in experiment [11] and in experiment [12] was “inactive” in each case. Also, the Potency entry in experiment [13], in experiment [14], in experiment [15], in experiment [16], in [17] and in [18] was “inactive” each time. In addition, the max response is -2.3% in [6] (setting [20]) and -3.77% in experiment [6] (setting [21]). Also, the activity, negative = inhibition in experiment [8] (setting [22]) was 7.57% (inactive); in [8] (setting [23]), -0.935% (inactive).

As for `CC(=O)OCC(=O)[C@@]1(O)[C@H](C)C[C@@H]2[C@H]3CCC4=CC(=O)C=C[C@]4(C)[C@]3(F)[C@@H](O)C[C@@]21C`, the outcome in [1], in experiment [3] and in experiment [5] was inactive. The activity change, negative = inhibition is -0.305% (inactive) in [2] and -3.21% (inactive) in [6]. Also, the Potency entry in experiment [4], in [7], in experiment [9], in [10], in [11] and in experiment [12] was “inactive” in each case. Also, the Potency result in [13], in [14], in [15], in experiment [16], in experiment [17] and in experiment [18] was “inactive” in each case. In addition, the max response in experiment [6] (setting [20]) was -15.2%; in [6] (setting [21]) it was -18.5%. Further, the values for the activity, negative = inhibition in [8] (setting [22]) and in experiment [8] (setting [23]) were 0.4% (inactive) and -1.7% (inactive), respectively.

Values taken from PubChem BioAssay (NCATS).
